# Test results from the supplement of paper PMC8728848.
# About 410 targets per protein were measured; listed, in parts, are those with the strongest signals and a random draw of the rest.
# B1: RobpsCRA (Robinia pseudoacacia) (protein)
# chain: IKGGYWYSGSGLAVSDINPSHFTHLFCAFADLDPNTNKLTISSSNAAAFSTFTQTVRAKNPSVKTLLSIGGGGGRALAAVFANMASQASRRKSFIDSSIQLARRNNFHGLDLDWEYPSSDIDKTNFASLIREWRAAVATESSTSGTPALLLSAAVGGSDQITPLKYYPGEAIANNLDWVNVMTYDLYTSDSYPTLTQPPAPLFYPRGIFSADEGITKWIQSGVPESKLALGLPFYGFKWRLSDPNNHGLFAPATQGLGAVKYKDIVNTGGQVEFDSTYVTNYCFKGTDWYGYDDTQSISAKVAYAKQRGLFGYFAWHIEQDSNWALS
# Assays:
# Assay in all cases: glycan array binding signal (z-score within array); higher = stronger binding
# Conditions in all cases: glycan notation: IUPAC condensed, linker removed
# [1] = target: Fuc(a1-2)Gal(b1-3)GlcNAc(b1-3)GalNAc
# Method in brief: (§1)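 Negative Z-scores can be read as non-binding. The Z-score is calculated within each array and then averaged across arrays of one protein sequence at different concentrations or buffers and across linkers. Arrays, 3228 in all, were curated from the Consortium for Functional Glycomics database and kept only where the protein sequence was available.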
# Fuc(a1-2)Gal(b1-4)Glc = target: Fuc(a1-2)Gal(b1-4)Glc
# Method in brief: as §1
# [2] = target: Fuc(a1-2)Gal(b1-4)GlcNAc(b1-2)Man(a1-3)[Fuc(a1-2)Gal(b1-4)GlcNAc(b1-2)Man(a1-6)]Man(b1-4)GlcNAc(b1-4)GlcNAc
# Method in brief: as §1
# [3] = target: Fuc(a1-2)[Gal(a1-3)]Gal(b1-3)GalNAc
# Method in brief: as §1
# [4] = target: Fuc(a1-2)[Gal(a1-3)]Gal(b1-3)GlcNAc(b1-2)Man(a1-3)[Fuc(a1-2)[Gal(a1-3)]Gal(b1-3)GlcNAc(b1-2)Man(a1-6)]Man(b1-4)GlcNAc(b1-4)GlcNAc
# Method in brief: as §1
# [5] = target: Fuc(a1-2)[GalNAc(a1-3)]Gal(b1-3)GlcNAc(b1-2)Man(a1-3)[Fuc(a1-2)[GalNAc(a1-3)]Gal(b1-3)GlcNAc(b1-2)Man(a1-6)]Man(b1-4)GlcNAc(b1-4)[Fuc(a1-6)]GlcNAc
# Method in brief: as §1
# [6] = target: Fuc(a1-2)[GalNAc(a1-3)]Gal(b1-3)GlcNAc(b1-6)GalNAc
# Method in brief: as §1
# [7] = target: Fuc(a1-2)[GalNAc(a1-3)]Gal(b1-4)GlcNAc(b1-6)GalNAc
# Method in brief: as §1
# [8] = target: Fuc(a1-2)[GalNAc(a1-3)]Gal(b1-4)[Fuc(a1-3)]GlcNAc
# Method in brief: as §1
# [9] = target: Fuc(a1-2)[GalNAc(a1-3)]Gal(b1-4)[Fuc(a1-3)]GlcNAc(b1-3)GalNAc
# Method in brief: as §1
# [10] = target: Fuc(a1-3)[Gal(b1-4)]GlcNAc(b1-3)GalNAc
# Method in brief: as §1
# [11] = target: Fuc(a1-3)[Gal3S(b1-4)]Glc
# Method in brief: as §1
# [12] = target: Fuc(a1-3)[Gal3S(b1-4)]GlcNAc6S
# Method in brief: as §1
# Fuc(a1-4)GlcNAc = target: Fuc(a1-4)GlcNAc
# Method in brief: as §1
# [13] = target: Gal(a1-3)Gal(b1-3)GlcNAc(b1-6)GalNAc
# Method in brief: as §1
# [14] = target: Gal(a1-3)[Gal(a1-4)]Gal(b1-4)GlcNAc
# Method in brief: as §1
# [15] = target: Gal(a1-4)Gal(b1-4)GlcNAc(b1-2)Man(a1-3)[Gal(a1-4)Gal(b1-4)GlcNAc(b1-2)Man(a1-6)]Man(b1-4)GlcNAc(b1-4)GlcNAc
# Method in brief: as §1
# Gal(b1-2)Gal = target: Gal(b1-2)Gal
# Method in brief: as §1
# [16] = target: Gal(b1-3)GalNAc(b1-3)Gal(a1-4)Gal(b1-4)Glc
# Method in brief: as §1
# [17] = target: Gal(b1-3)GlcNAc(b1-2)[Gal(b1-3)GlcNAc(b1-6)]Man(a1-6)[Gal(b1-3)GlcNAc(b1-2)Man(a1-3)]Man(b1-4)GlcNAc(b1-4)GlcNAc
# Method in brief: as §1
# [18] = target: Gal(b1-3)GlcNAc(b1-3)Gal(b1-4)GlcNAc(b1-3)Gal(b1-4)GlcNAc(b1-2)[Gal(b1-3)GlcNAc(b1-3)Gal(b1-4)GlcNAc(b1-3)Gal(b1-4)GlcNAc(b1-6)]Man(a1-6)[Gal(b1-3)GlcNAc(b1-3)Gal(b1-4)GlcNAc(b1-3)Gal(b1-4)GlcNAc(b1-2)Man(a1-3)]Man(b1-4)GlcNAc(b1-4)[Fuc(a1-6)]GlcNAc
# Method in brief: as §1
# [19] = target: Gal(b1-3)GlcNAc(b1-6)GalNAc
# Method in brief: as §1
# [20] = target: Gal(b1-4)GlcNAc(b1-2)Man(a1-3)[Gal(b1-4)GlcNAc(b1-2)Man(a1-6)]Man(b1-4)GlcNAc(b1-4)GlcNAc
# Method in brief: as §1
# [21] = target: Gal(b1-4)GlcNAc(b1-2)Man(a1-6)[Man(a1-3)]Man(b1-4)GlcNAc(b1-4)GlcNAc
# Method in brief: as §1
# [22] = target: Gal(b1-4)GlcNAc(b1-2)[Gal(b1-4)GlcNAc(b1-6)]Man(a1-6)[Gal(b1-4)GlcNAc(b1-2)Man(a1-3)]Man(b1-4)GlcNAc(b1-4)[Fuc(a1-6)]GlcNAc
# Method in brief: as §1
# [23] = target: Gal(b1-4)GlcNAc(b1-3)Gal(b1-4)GlcNAc(b1-2)Man(a1-3)[Gal(b1-4)GlcNAc(b1-3)Gal(b1-4)GlcNAc(b1-2)Man(a1-6)]Man(b1-4)GlcNAc(b1-4)GlcNAc
# Method in brief: as §1
# [24] = target: Gal(b1-4)GlcNAc(b1-3)Gal(b1-4)GlcNAc(b1-3)Gal(b1-4)GlcNAc(b1-3)Gal(b1-4)GlcNAc(b1-3)Gal(b1-4)GlcNAc(b1-3)Gal(b1-4)GlcNAc(b1-2)Man(a1-3)[Gal(b1-4)GlcNAc(b1-3)Gal(b1-4)GlcNAc(b1-3)Gal(b1-4)GlcNAc(b1-3)Gal(b1-4)GlcNAc(b1-3)Gal(b1-4)GlcNAc(b1-3)Gal(b1-4)GlcNAc(b1-2)Man(a1-6)]Man(b1-4)GlcNAc(b1-4)GlcNAc
# Method in brief: as §1
# [25] = target: Gal(b1-4)GlcNAc(b1-3)GalNAc
# Method in brief: as §1
# [26] = target: Gal3S(b1-4)[Fuc(a1-3)]Glc6S
# Method in brief: as §1
# GalNAc(b1-3)GlcNAc = target: GalNAc(b1-3)GlcNAc
# Method in brief: as §1
# GalNAc(b1-4)Gal(b1-4)Glc = target: GalNAc(b1-4)Gal(b1-4)Glc
# Method in brief: as §1
# [27] = target: GlcA3S(b1-3)Gal(b1-4)GlcNAc(b1-3)Gal(b1-4)Glc
# Method in brief: as §1
# [28] = target: GlcNAc(a1-4)Gal(b1-4)GlcNAc(b1-3)Gal(b1-4)GlcNAc
# Method in brief: as §1
# [29] = target: GlcNAc(b1-2)Man(a1-3)[GlcNAc(b1-4)][GlcNAc(b1-2)Man(a1-6)]Man(b1-4)GlcNAc(b1-4)GlcNAc
# Method in brief: as §1
# GlcNAc(b1-3)Fuc = target: GlcNAc(b1-3)Fuc
# Method in brief: as §1
# [30] = target: GlcNAc(b1-3)Gal(b1-4)GlcNAc(b1-2)Man(a1-3)[GlcNAc(b1-3)Gal(b1-4)GlcNAc(b1-2)Man(a1-6)]Man(b1-4)GlcNAc(b1-4)GlcNAc
# Method in brief: as §1
# [31] = target: GlcNAc(b1-3)Gal(b1-4)GlcNAc(b1-2)[GlcNAc(b1-3)Gal(b1-4)GlcNAc(b1-6)]Man(a1-6)[GlcNAc(b1-3)Gal(b1-4)GlcNAc(b1-2)Man(a1-3)]Man(b1-4)GlcNAc(b1-4)GlcNAc
# Method in brief: as §1
# [32] = target: GlcNAc(b1-3)Gal(b1-4)GlcNAc(b1-3)Gal(b1-4)GlcNAc(b1-3)Gal(b1-4)GlcNAc(b1-3)Gal(b1-4)GlcNAc(b1-2)[GlcNAc(b1-3)Gal(b1-4)GlcNAc(b1-3)Gal(b1-4)GlcNAc(b1-3)Gal(b1-4)GlcNAc(b1-3)Gal(b1-4)GlcNAc(b1-6)]Man(a1-6)[GlcNAc(b1-3)Gal(b1-4)GlcNAc(b1-3)Gal(b1-4)GlcNAc(b1-3)Gal(b1-4)GlcNAc(b1-3)Gal(b1-4)GlcNAc(b1-2)Man(a1-3)]Man(b1-4)GlcNAc(b1-4)[Fuc(a1-6)]GlcNAc
# Method in brief: as §1
# [33] = target: GlcNAc6S(b1-3)Gal(b1-4)GlcNAc
# Method in brief: as §1
# [34] = target: Man(a1-2)Man(a1-3)[Man(a1-2)Man(a1-6)]Man(a1-6)[Man(a1-2)Man(a1-2)Man(a1-3)]Man
# Method in brief: as §1
# MurNAc(b1-4)GlcNAc = target: MurNAc(b1-4)GlcNAc
# Method in brief: as §1
# [35] = target: Neu5Ac(a2-3)Gal(b1-3)GalNAc(b1-4)[Neu5Ac(a2-8)Neu5Ac(a2-3)]Gal(b1-4)Glc
# Method in brief: as §1
# [36] = target: Neu5Ac(a2-3)Gal(b1-3)GlcNAc
# Method in brief: as §1
# [37] = target: Neu5Ac(a2-3)Gal(b1-3)[Neu5Ac(a2-6)]GlcNAc(b1-3)[Fuc(a1-3)[Gal(b1-4)]GlcNAc(b1-6)]Gal(b1-4)Glc
# Method in brief: as §1
# [38] = target: Neu5Ac(a2-3)Gal(b1-4)GlcNAc(b1-2)[Neu5Ac(a2-3)Gal(b1-4)GlcNAc(b1-6)]Man(a1-6)[Neu5Ac(a2-3)Gal(b1-4)GlcNAc(b1-2)Man(a1-3)]Man(b1-4)GlcNAc(b1-4)GlcNAc
# Method in brief: as §1
# [39] = target: Neu5Ac(a2-3)Gal(b1-4)GlcNAc(b1-6)[Neu5Ac(a2-3)Gal(b1-3)]GalNAc
# Method in brief: as §1
# [40] = target: Neu5Ac(a2-3)Gal(b1-4)[Fuc(a1-3)]GlcNAc(b1-3)GalNAc
# Method in brief: as §1
# [41] = target: Neu5Ac(a2-6)Gal(b1-4)GlcNAc(b1-2)Man(a1-6)[Man(a1-3)]Man(b1-4)GlcNAc(b1-4)GlcNAc
# Method in brief: as §1
# [42] = target: Neu5Ac(a2-8)Neu5Ac(a2-3)[Gal(b1-3)GalNAc(b1-4)]Gal(b1-4)Glc
# Method in brief: as §1
binder,measurement,setting,value
B1,glycan array binding signal (z-score),[1],-0.523
same,glycan array binding signal (z-score),Fuc(a1-2)Gal(b1-4)Glc,0.123
same,glycan array binding signal (z-score),[2],-0.573
same,glycan array binding signal (z-score),[3],-0.447
same,glycan array binding signal (z-score),[4],-0.684
same,glycan array binding signal (z-score),[5],-0.163
same,glycan array binding signal (z-score),[6],-0.584
same,glycan array binding signal (z-score),[7],-0.132
same,glycan array binding signal (z-score),[8],-0.375
same,glycan array binding signal (z-score),[9],16.3
same,glycan array binding signal (z-score),[10],0.084
same,glycan array binding signal (z-score),[11],-0.504
same,glycan array binding signal (z-score),[12],0.763
same,glycan array binding signal (z-score),Fuc(a1-4)GlcNAc,-0.31
same,glycan array binding signal (z-score),[13],-0.356
same,glycan array binding signal (z-score),[14],1.85
same,glycan array binding signal (z-score),[15],0.418
same,glycan array binding signal (z-score),Gal(b1-2)Gal,-0.839
same,glycan array binding signal (z-score),[16],0.121
same,glycan array binding signal (z-score),[17],-0.739
same,glycan array binding signal (z-score),[18],0.989
same,glycan array binding signal (z-score),[19],-0.441
same,glycan array binding signal (z-score),[20],-0.393
same,glycan array binding signal (z-score),[21],0.031
same,glycan array binding signal (z-score),[22],1.6
same,glycan array binding signal (z-score),[23],1.01
same,glycan array binding signal (z-score),[24],2.18
same,glycan array binding signal (z-score),[25],0.32
same,glycan array binding signal (z-score),[26],1.65
same,glycan array binding signal (z-score),GalNAc(b1-3)GlcNAc,0.418
same,glycan array binding signal (z-score),GalNAc(b1-4)Gal(b1-4)Glc,0.371
same,glycan array binding signal (z-score),[27],2.45
same,glycan array binding signal (z-score),[28],1.54
same,glycan array binding signal (z-score),[29],-0.359
same,glycan array binding signal (z-score),GlcNAc(b1-3)Fuc,-0.426
same,glycan array binding signal (z-score),[30],-0.142
same,glycan array binding signal (z-score),[31],1.5
same,glycan array binding signal (z-score),[32],1.28
same,glycan array binding signal (z-score),[33],-0.663
same,glycan array binding signal (z-score),[34],0.574
same,glycan array binding signal (z-score),MurNAc(b1-4)GlcNAc,-0.389
same,glycan array binding signal (z-score),[35],-0.829
same,glycan array binding signal (z-score),[36],0.156
same,glycan array binding signal (z-score),[37],-0.376
same,glycan array binding signal (z-score),[38],-0.526
same,glycan array binding signal (z-score),[39],-0.478
same,glycan array binding signal (z-score),[40],1.49
same,glycan array binding signal (z-score),[41],1.67
same,glycan array binding signal (z-score),[42],0.946
